Measured values as given in PubChem BioAssay (EPA / NIEHS).
Calls of active or inactive are those of the source. The calls were made as follows: active = hit-call score of the fitted dose curve at least 0.9, where 1 is the maximum; inactive = score below 0.9.

Assay: CCTE_Mundy_HCI_hNP1_Casp3_7: CCTE's Caspase-Glo 3/7 Assay in human neuroprogenitor cells for Apoptosis, Mundy Lab (AID 2284240)
Protocol: CCTE_Mundy_HCI_hNP1_Casp3_7 is a multiplexed, cell-based-readout assay that uses neural stem cells derived from a neuroepithelial cell lineage of WA09 embryonic cells with measurements taken at […] after chemical dosing in a microplate: 96-well plate.CCTE_Mundy_HCI_hNP1_Casp3_7 is one component of the CCTE_Mundy_HCI_hNP1_Casp3_7 assay. It measures apoptosis related to caspase activation using Luminescent Reporter.Data from the assay component CCTE_Mundy_HCI_hNP1_Casp3_7 was analyzed at the endpoint CCTE_Mundy_HCI_hNP1_Casp3_7_gain in the positive analysis fitting direction relative to DMSO as the negative control and baseline of activity. Using a type of viability reporter, gain -of-signal activity can be used to understand viability effects.
Human neural progenitor cells (hNP1) were obtained as cryopreserved cells from ArunA Biomedical, Athens Georgia. Cells are plated on pre-coated poly-L-ornithine/laminin clear bottom and opaque 96 well plates (day 0). Plates are placed in a 37 °C, 5% CO2 incubator for 40 to 44 hours at which time plates are removed from the incubator and 10 uL of a freshly made chemical solution is added to each well. Apoptosis was measured based on detection of activated caspase-3/7 using the Caspase-Glo 3/7 assay kit (Promega). Twenty-four hours after chemical treatment, 50ul of Caspase-Glo 3/7 assay buffer was added to each well and the plate incubated for 30min at room temperature. Luminescence was then recorded in each well using a FLUOstar Optima plate reader.
In the case of `ClC1=C(Cl)[C@]2(Cl)[C@@H]3[C@@H]4C[C@@H]([C@H]5O[C@@H]45)[C@@H]3[C@@]1(Cl)C2(Cl)Cl`, the AC50 is reported as 15 µM (active).
With `COc1ccc(O)c(C(C)(C)C)c1` the outcome was “inactive”.
With `CCOP(=S)(OCC)SCSC(C)(C)C` the outcome was “inactive”.
In the case of `O=S(=O)(O)C(F)(F)C(F)(F)C(F)(F)C(F)(F)C(F)(F)C(F)(F)F`, the outcome is reported as “inactive”.
For `ClC1=C(Cl)[C@]2(Cl)[C@@H]3[C@@H](Cl)[C@H]4O[C@H]4[C@@H]3C1(Cl)C2(Cl)Cl`, the AC50 was 30.3 µM (active).
For `O=C(O)C(F)(F)C(F)(F)C(F)(F)C(F)(F)C(F)(F)C(F)(F)C(F)(F)C(F)(F)C(F)(F)F`, the outcome was “inactive”.
With `CO/C=C(/C(=O)OC)c1ccccc1COc1cccc(C(F)(F)F)n1` the AC50 was 21.7 µM (active).
With `NS(=O)(=O)C(F)(F)C(F)(F)C(F)(F)C(F)(F)C(F)(F)C(F)(F)C(F)(F)C(F)(F)F` the outcome was “inactive”.
In the case of `O=S(=O)(O)C(F)(F)C(F)(F)C(F)(F)C(F)(F)F`, the outcome is reported as “inactive”.
With `C=CC(N)=O` the outcome was “inactive”.
